# Source: PubChem (University of Kansas High Throughput Screening Laboratory)
# The full list was thinned out, with hits kept by preference.
# mHTT-CaM PPI inh = mHTT-calmodulin interaction abrogation | P42858 | AlphaScreen His-mHTT/GST-CaM binding, luminescence | inhibition, % at 15 µM | actives 3.6% (n = 190,000) | AID 1671202;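 note: 0% = both proteins with DMSO and 100% = one protein alone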
# Pf apPOL block = Pf-apPOL DNA polymerase inhibition; Recombinant Pf-apPOL, molecular beacon fluorescence, 1.5 h; inhibition, % at 10 µM; actives 0.25% (n = 210,000); AID 1794808
# * marks the source's active call; other numbers are inactive results; i = inactive; . = no result shown; + = active, no number. Cut-off read from the data, not from the text of the source: active = inhibition above about 50%; inactive = the rest.
SMILES,mHTT-CaM PPI inh,Pf apPOL block
CN(CCNC(=O)c1cccc(N2CCNC(c3ccccc3)C2)n1)C1CCCCC1 (stereo not given),3,-6
NC(N)=NS(=O)(=O)c1ccc(N=Cc2ccc([N+](=O)[O-])cc2)cc1,3,-1
COCC(=O)N1CCCC2(C1)Nc1ccccc1NC2=NCc1ccccc1 (stereo not given),51*,-5
C=CCSc1nc(O)c(CC)c(=O)n1-c1ccc(C)cc1,4,2
CCC1C(c2ccccc2)=NNc2nc3c(c(=O)n(C)c(=O)n3C)n21 (stereo not given),6,-6
Cc1ccc(NC(=O)OCC(F)(F)C(F)F)cc1Cl,-73,-2
NC(=O)C1(N2CCCCC2)CCN(C2CC(=O)N(c3ccc(C(F)(F)F)cc3)C2=O)CC1 (stereo not given),-5,-6
CC(=O)N1CCC2(CC1)N=C(c1cc(Cl)ccc1O)CC(c1ccc(C)cc1)N2 (stereo not given),24,6
N/C(=N\N=C(/N)c1ccccn1)c1ccccn1,+,-1
Nc1cc(N)nc(SCC(=O)NCc2ccccc2)n1,4,-3
CC(C)(C)CC(=O)N1CCCC(c2nc(CNC(=O)C3CCC3)cs2)C1 (stereo not given),18,-4
O=C(NC1CC1)c1cc(Sc2ccc(F)cc2F)nc2ccccc12,3,-13
Cc1cc(C)n(C(=O)CC#N)n1,5,-2
Cc1cccc2oc(-c3cc(N=Cc4ccc([N+](=O)[O-])cc4)ccc3O)nc12,12,59*
CCCn1ccc2sc(C)c(C(=O)N3CCN(c4ccc(F)cc4)CC3)c2c1=O,60*,1
CC(C)(C)c1nnc(-c2cccc([N+](=O)[O-])c2)o1,5,1
Cc1ccc(CNC(=O)c2nc(C)n(C3CCN(S(C)(=O)=O)CC3)c2C)o1,17,-5
Nc1ccc2nc(Cc3nc4ccc(N)cc4[nH]3)[nH]c2c1,79*,-6
COc1ccc(OC)c(NC(=O)N2CC3CCCN3c3ccccc32)c1 (stereo not given),83*,1
Cc1nn2c([N+](=O)[O-])c(C)[nH][n+]2c1C(=O)Nc1cccc([N+](=O)[O-])c1,0,-15
CCC(C)Sc1nnc2n1CCN2c1ccc(F)cc1 (stereo not given),-3,-6
COc1ccc(NC(=O)C2CC(=O)N(C)C(=Nc3ccc(Cl)c(C(F)(F)F)c3)S2)cc1 (stereo not given),5,7
O=C(O)c1ccccc1Nc1ccnc(N2CCOCC2)n1,0,-2
FC(F)Oc1ccccc1C1CC(c2ccc(I)cc2)Nc2ncnn21 (stereo not given),53*,-3
CCCn1c(C(=O)N2CCOCC2)cc2sc(C)cc21,29,-4
SMILES,mHTT-CaM PPI inh,Pf apPOL block
O=C(Nc1cc(F)c2nc(N3CCOCC3)ccc2c1)c1cccc(F)c1,11,0
CCOc1cc(/C=C2/C(=O)N(c3ccc(C)c(C)c3)N=C2C)cc(I)c1O,72*,-16
Cc1cccc2sc(N(CCCN(C)C)C(=O)c3ccccc3Br)nc12,96*,-4
CCCCN1COc2ccc3c4c(oc3c2C1)C(=O)c1ccccc1C4=O,70*,11
Cc1nc(C(=O)Nc2ccc(Oc3ccccc3)cc2)c(C)n1C1CCN(C)CC1,82*,-6
Cc1cccc(-c2noc(-c3ccc(N4CCC(C)CC4)nc3)n2)c1,-10,0
CCC(CC)C(=O)N1CCc2c(c(-c3nc(Cc4ccccc4)no3)nn2C)C1,-1,0
COc1ccc(C=C2Oc3cc(C)c(CN4CCOCC4)c(O)c3C2=O)cc1,1,4
Cc1c(Cl)cccc1NC1C=CS(=O)(=O)C1 (stereo not given),2,-1
CC(C)CC1C(=O)N(Cc2cn(CCC3OCCCO3)nn2)CCS(=O)(=O)N1Cc1ccc(-c2ccc(Cl)nc2)cc1 (stereo not given),29,-23
CC(C)(C)c1csc(NC(=O)c2ccc(N3CCOCC3)c([N+](=O)[O-])c2)n1,55*,2
N#CC1=C(N)C(C#N)(C#N)C(c2ccc(Cl)c(Cl)c2)C2CCCC=C12 (stereo not given),100*,6
CCOc1ccc(NC(=O)COc2ccccc2)c([N+](=O)[O-])c1,23,-4
CCOc1ccc(OCCNC(=O)c2cccs2)cc1,-18,-9
O=C1C=C(c2cccs2)CC(c2ccccc2)C1n1nnc([N+](=O)[O-])n1 (stereo not given),34,-3
CCOc1ccc(C=C2SC(=S)N(CCCC(=O)O)C2=O)cc1OC,17,-9
COc1ccc(CCN2C(=S)NC3c4cc([N+](=O)[O-])ccc4OC2(C)C3C)cc1OC (stereo not given),61*,0
COc1ccc(/C=C2/SC(N3CCCCC3)=NC2=O)c(OC)c1,16,0
O=C(O)c1ccc(S(=O)(=O)NCc2ccccn2)cc1,-6,-1
CCOc1cccc(C(Nc2cccc(C)n2)c2ccc3ccc(C)nc3c2O)c1 (stereo not given),70*,-58
CCS(=O)(=O)N1CCN(c2ccc([N+](=O)[O-])c(NC3CC3)c2)CC1,0,-8
COc1cccc(C2Oc3ccccc3C3CC(c4cccs4)=NN32)c1O (stereo not given),51*,8
Cc1cc(NC(=O)CSc2nnc(Cn3c(=O)sc4ccccc43)n2C)no1,-18,-5
CCc1ccc(/C=C2\C(=O)Nc3ccc(Cl)cc32)cc1,44,-1
Cc1ccc(C(=O)C=CNc2ccc(Cl)cn2)cc1,-3,3
SMILES,mHTT-CaM PPI inh,Pf apPOL block
O=C(Nc1nc2c(s1)CN(C(=O)c1c(F)cccc1Cl)CC2)c1ccco1,-8,-1
Cc1ccc(-c2nn(-c3ccccc3)cc2C2SCC(=O)N2Cc2ccccc2)o1 (stereo not given),94*,4
COc1ccc(C2/C=C\CN(C(=O)c3ccc(C)cc3)[C@@H](Cc3ccccc3)C(=O)N2Cc2ccc(F)cc2)cc1 (stereo not given in full),16,-4
CC1CC(C)CN(S(=O)(=O)c2ccc(F)c(C(=O)Nc3ccc(Cl)cc3Cl)c2)C1 (stereo not given),-11,-6
CCOc1ccc(C(=O)Nc2c3c(nn2-c2ccc(OC)cc2)CSC3)cc1,-6,-7
CC1=CC(=O)C(C(C)C)=C/C1=N\OC(=O)c1cccc(F)c1,i,-4
COc1ccc(-c2nnc(N3CCC(C(=O)Nc4cccc(OC)c4)CC3)o2)cc1,38,-5
Cc1ccc(S(=O)(=O)NCC(O)Cn2c3ccccc3c3ccccc32)cc1 (stereo not given),28,13
O=C(NCC(O)c1ccc(C(F)(F)F)cc1)C(c1ccccc1)c1ccccc1 (stereo not given),86*,-6
CCC1=NN(C(=O)c2ccccc2O)C(O)(c2ccc(Br)cc2)C1 (stereo not given),91*,-2
O=C(c1ccoc1)N1CCCC(c2ccnc(Nc3cccc(F)c3)n2)C1 (stereo not given),72*,-2
O=[N+]([O-])c1cc(Cl)ccc1-n1ccnc1,-1,.
COc1cccc(C2CC(c3cccc(Br)c3)Nc3ncnn32)c1OC (stereo not given),68*,-2
CC(=O)C1=C(O)C(=O)N(CC(=O)O)C1c1ccccc1F (stereo not given),-2,-4
CC1=NN(c2nc3ccccc3s2)C(=O)C1,94*,-7
COc1cccc(/C=C2\C(=O)NN(c3ccc(C)c(C)c3)C2=O)c1,9,-5
Cc1ccc(C(=O)N2CCC(CCNS(=O)(=O)c3ccccc3)CC2)cc1,37,-3
